The supplement of paper PMC10338343
± gives the standard deviation.

Columns and labels:
[1] = tested on: MILI (PIWIL2) piRISC loaded with L1MC piRNA (26 nt); experiment: pre-steady-state target cleavage rate (min^-1); guide: L1MC piRNA 5'p-UAACUAAAUACUAUGCAAGCUGUAGG; higher = faster piRNA-guided slicing of the target
In short: (§1)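 The method was Cleave-'n-Seq, in which uncleaved targets from a transcribed, DNA-blocked target RNA library were sequenced after exposure to active affinity-purified piRISC carrying one synthetic guide, with or without GTSF1 partner protein. Reactions contained 0.1 nM library, 1 nM piRISC and, where present, 500 nM GTSF1 in HEPES–potassium acetate buffer at 33 °C for 0–8 or 0–960 min. Reads were normalised to depth and to weakly complementary targets, three trials were pooled, and k3 was capped at 0.0001 min^-1. The pre-steady-state cleavage rate came from a burst-and-steady-state fit.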

[2] = tested on: EfPiwi piRISC loaded with L1MC piRNA (26 nt); experiment: pre-steady-state target cleavage rate (min^-1); auxiliary factor: 500 nM Ephydatia muelleri Gtsf1; guide: L1MC piRNA 5'p-UAACUAAAUACUAUGCAAGCUGUAGG; MIWI and MILI are mouse PIWI proteins and EfPiwi is from a freshwater sponge; tags in brackets are library labels; higher = faster piRNA-guided slicing of the target
In short: as §1

[3] = auxiliary factor: 500 nM mouse GTSF1
[4] = auxiliary factor: none (no GTSF1)

Row | Sequence | pre-steady-state target cleavage rate [1, 3] | pre-steady-state target cleavage rate [1, 4] | pre-steady-state target cleavage rate [2]
1 | UCCUGGAACAGCUUGCAAAGUAUUAAGUUA | 0.0867 ± 0.015 | 0.00516 ± 0.0022 | 0.00406 ± 0.003
2 | UCCUGGAACAACUUGCAUAGUAUUUAGUUA | 0.262 ± 0.022 | 0.0104 ± 0.0027 | 0.0809 ± 0.023
3 | UCCUGGAUGAUCUUGCAUAGUAUUUAGUUA | 0.145 ± 0.016 | 0.00813 ± 0.003 | 0.0779 ± 0.023
4 | UCCUCCUACAGCUUGCAUAGUAUUUAGUUG [g2:g26:cont:t1G] | 0.158 ± 0.016 | 0.0087 ± 0.0025 | 0.00723 ± 0.0029
5 | UCCUGGUACAGCUUGCAUAGUAUGUUAGUUA | 0.184 ± 0.03 | 0.00462 ± 0.0027 | 0.00488 ± 0.0028
6 | UCCUGGAUGAAGCUUGCAUAGUAUUUAGUUA | 0.224 ± 0.02 | 0.0106 ± 0.0031 | 0.0366 ± 0.0082
7 | UCCUGGAUGUGCUUAGCAUAGUAUUUAGUUA | 0.124 ± 0.015 | 0.00625 ± 0.0028 | 0.00497 ± 0.0028
8 | UCCUCCUACAGCUUGCAUAGUAAUUUGUUA | 0.111 ± 0.021 | 0.00269 ± 0.0026 | 0.00652 ± 0.0028
9 | UCCUGGAUGAGCUUGACAUAGUAUUUAGUUA | 0.0929 ± 0.01 | 0.00352 ± 0.0026 | 0.00729 ± 0.0021
10 | UCCUGGAUGUCGUGCAUAGUAUUUAGUUA | 0.115 ± 0.014 | 0.00386 ± 0.0022 | 0.00802 ± 0.003
11 | UCCUGGUACAGCUGCAUAGUAUUUAGUUA | 0.23 ± 0.016 | 0.0103 ± 0.0029 | 0.00843 ± 0.0034
12 | UCCUGGAUGUGCUUGCAUAGUAUUUAGUCA | 0.117 ± 0.018 | 0.00487 ± 0.0035 | 0.00263 ± 0.0019
13 | UCCUGGAUCAGCUUGCAUAGUAUUUAGUGUA | 0.271 ± 0.023 | 0.00832 ± 0.0026 | 0.0168 ± 0.0061
14 | UCCUCCUACUGCUUGGAUAGUAUUUAGUUA | 0.223 ± 0.016 | 0.011 ± 0.0023 | 0.064 ± 0.012
15 | UCCUGGAACAGCUUGCAAAGUAUUUAGUAA | 0.158 ± 0.022 | 0.00401 ± 0.0024 | 0.00293 ± 0.0022
16 | UCCUGGAACAGGUUGCAUAGUAUAUAGUUA | 0.211 ± 0.023 | 0.00891 ± 0.0023 | 0.0101 ± 0.0045
17 | UCCUGGAACUCCUUGCAUAGUAUUUAGUAA | 0.169 ± 0.02 | 0.00259 ± 0.0025 | 0.00371 ± 0.0017
18 | UCCUGGAAGAGCUUGCAUAGUAUUAAGUUA | 0.21 ± 0.023 | 0.00346 ± 0.0028 | 0.00519 ± 0.0018
19 | UCCUGGUACAACUUGCAUAGUAUUUAGUUA | 0.273 ± 0.023 | 0.012 ± 0.0031 | 0.017 ± 0.0059
20 | UCCUGGAUGUCGAAGCAUAGUAUUUAGUUA [g2:g16:cont:t1A] | 0.0359 ± 0.0067 | 0.00487 ± 0.0016 | 0.00352 ± 0.002
21 | UCCUGGAUCAGCUUGCAUAGUAUUUAAGUUA | 0.251 ± 0.025 | 0.0108 ± 0.0029 | 0.00608 ± 0.0023
22 | UCCUCCUACACCUUGCUUAGUAUUUAGUUA | 0.193 ± 0.022 | 0.00665 ± 0.0019 | 0.00914 ± 0.0039
23 | UCCUCGUACAGGUUGCAUAGUAUUUAGUUA | 0.249 ± 0.01 | 0.00988 ± 0.0022 | 0.0399 ± 0.0088
24 | UCCUCCUACACGUUGCAUAGUAUUUAGUUA | 0.321 ± 0.021 | 0.00729 ± 0.0026 | 0.136 ± 0.035
25 | UCCUGGAUGAGCUUACAUAGUAUUUAGUUA | 0.153 ± 0.019 | 0.00591 ± 0.0023 | 0.00581 ± 0.0024
